Results published in PubChem BioAssay.
A number with no mark means an inactive call. Calls of active or inactive are those of the source. No stated cut-off is given here; in the data, active means fold change permeability below about 0.7 or above about 1.3; inactive means in between.

Test: compounds altering in vitro BBB leakiness – cell-based, FITC-avidin fluorescence, HTS, primary screen (AID 1963498); further: test concentration not given here
Details: brain endothelial barrier, actives lie on both sides

Row | Structure (SMILES) | fold change permeability
1 | COc1nc(C)cnc1NS(=O)(=O)c1cccnc1-c1ccc(-c2nnco2)cc1 | 1.4 (active)
2 | O=c1cc2c(=O)oc3cc(O)c(O)oc3c2c(O)c1O | 1.9 (active)
3 | C#CC(N)CCC(=O)O (stereo not drawn) | 1.1
4 | NCCSSCCN | 0.9
5 | C=CCc1ccccc1OCC(O)CNC(C)C (stereo not drawn) | 1.2
6 | COC(=O)[C@H]1[C@H]2C[C@@H]3c4[nH]c5cc(OC)ccc5c4CCN3C[C@H]2C[C@@H](OC(=O)c2cc(OC)c(OC)c(OC)c2)[C@@H]1OC | 1.5 (active)
7 | Nc1nc(OCc2ccccc2)c2[nH]cnc2n1 | 1
8 | N=S(=O)(O)Cc1noc2ccccc12 | 1.9 (active)
9 | CN1C2CCC1CC(OC(=O)C(O)c1ccccc1)C2 (stereo not drawn) | 1.1
10 | CCOC(=O)c1c(CSc2ccccc2)n(C)c2cc(Br)c(O)c(CN(C)C)c12 | 1.4 (active)
11 | O=S(=O)(c1cccc2c(Cl)cccc12)N1CCCNCC1 | 1.1
12 | CN1CCN(C2=Nc3ccccc3Oc3ccc(Cl)cc32)CC1 | 1.3 (active)
13 | Cc1ccc(C2Nc3ccccc3C(=O)N2c2ccccc2)s1 (stereo not drawn) | 1.3 (active)
14 | CCN(CC)CCNC(=O)c1cc(S(C)(=O)=O)ccc1OC | 0.9
15 | Cc1c(C(C)C)c(=O)n(-c2ccc(S(=O)(=O)NCCOc3ccccc3)cc2)n1C | 1.3 (active)
16 | CCCC1O[C@@H]2C[C@H]3[C@@H]4CCC5=CC(=O)C=C[C@]5(C)[C@H]4[C@@H](O)C[C@]3(C)[C@]2(C(=O)CO)O1 (stereo partly drawn) | 1.1
17 | CCCC(CCC)C(=O)OC1CC2CCC(C1)[N+]2(C)C (stereo not drawn) | 0.9
18 | CCCCCCCCCCCCCCCCCCOP(=O)([O-])OC1CC[N+](C)(C)CC1 | 0.9
19 | Cc1nc2c(OCc3ccccc3)cccn2c1CC#N | 0.9

Row | Structure (SMILES) | fold change permeability
20 | C[C@H]1O[C@@H](n2cc(F)c(=O)[nH]c2=O)[C@H](O)[C@@H]1O | 0.8
21 | CN(C)CCCNC(=O)c1ccc(-c2cc(O)c3ncccc3c2)cc1 | 0.8
22 | CCc1cccc(N(C)C(N)=Nc2cccc3ccccc23)c1 | 1.1
23 | CN1CCC[C@@H]1CCO[C@](C)(c1ccccc1)c1ccc(Cl)cc1 | 1.1
24 | OC[C@H]1NC[C@@H](O)[C@@H]1O | 1
25 | O=C(O)[C@H](CC(=O)N1C[C@H]2CCCC[C@H]2C1)Cc1ccccc1 | 1.2
26 | N[C@H](C(=O)O)[C@H](O)C(=O)O | 0.9
27 | O=CN(O)CCCP(=O)(O)O | 2.2 (active)
28 | C[C@@H](O[C@H]1OCCN(Cc2n[nH]c(=O)[nH]2)[C@H]1c1ccc(F)cc1)c1cc(C(F)(F)F)cc(C(F)(F)F)c1 | 1.4 (active)
29 | COC(=O)C1=C(C)NC(C)=C(C(=O)OC(C)(C)CN(C)CCC(c2ccccc2)c2ccccc2)C1c1cccc([N+](=O)[O-])c1 (stereo not drawn) | 1.1
30 | CNCCC=C1c2ccccc2CCc2ccccc21 | 1
31 | CNC(=O)Nc1cc(Oc2cncc(OC)c2)c(C2CCCOC2)cn1 (stereo not drawn) | 1.1
32 | Cc1ccc(CNCC2(F)CCN(C(=O)c3ccc(F)c(Cl)c3)CC2)nc1 | 1.3 (active)
33 | Nc1ccn([C@@H]2O[C@H](CO)[C@@H](O)[C@@H]2O)c(=O)n1 | 1
34 | CCOC(=O)C1=C(C)NC(C)=C(C(=O)OC)C1c1cccc([N+](=O)[O-])c1 (stereo not drawn) | 0.8
35 | COc1ccc(/C=C/C(=O)Nc2ccc(C(F)(F)F)cc2)cc1OC | 1.6 (active)
36 | CCN(CC)CCOc1ccc(/C(=C(/Cl)c2ccccc2)c2ccccc2)cc1 | 1.2
37 | CCCCNc1cc(C(=O)O)cc(S(N)(=O)=O)c1Oc1ccccc1 | 1
38 | CSc1c(C)c(SC)n2ccncc12 | 1.3 (active)
